Most compounds without a hit are left out; they make up all but 11% or so of the library.
PNC assembly inh = perinucleolar compartment assembly inhibition; PC3M PTB-GFP, PNC prevalence imaging, 16 h; stronger effect = lower value; activity change (PNC), negative = inhibition, % at 10 µM; 140,000 compounds, 3.1% hits;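 active = readout at or below -70, meaning at least 70% loss of cells showing the perinucleolar compartment, a nuclear body marking cancer cells; inconclusive = readout between -30 and a set limit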;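 note: plate controls were DMSO wells for no effect and camptothecin positive control wells for full effect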
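Read-out is percentage of cells bearing a perinucleolar compartment, from automated 20x imaging of fixed, Hoechst-stained PC3M PTB-GFP cells. Cells were seeded 4 h, then exposed 16 h to compound (23 nl of library stock) in duplicate plates.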
HPGD block = inhibitors of human 15-hydroxyprostaglandin dehydrogenase (HPGD); purified HPGD, NADH fluorescence kinetic, PGE2 substrate; Potency, µM, for the others: at the highest dose activity change, negative = inhibition, hits mostly inhibitors; 150,000 compounds, 4.3% hits; AID 894; active = well fitted inhibition curve with a large enough effect, not every such curve was filed as active; inconclusive = small, poorly fitted or top-dose-only effect, or another doubt; inactive = no such curve, though single readings can be large or run the other way; note: potency is the fitted concentration of half-maximal effect; % is set by controls: 0 for no effect and ±100 for the full control effect
Target sequence (P15428 whole entry, looked up): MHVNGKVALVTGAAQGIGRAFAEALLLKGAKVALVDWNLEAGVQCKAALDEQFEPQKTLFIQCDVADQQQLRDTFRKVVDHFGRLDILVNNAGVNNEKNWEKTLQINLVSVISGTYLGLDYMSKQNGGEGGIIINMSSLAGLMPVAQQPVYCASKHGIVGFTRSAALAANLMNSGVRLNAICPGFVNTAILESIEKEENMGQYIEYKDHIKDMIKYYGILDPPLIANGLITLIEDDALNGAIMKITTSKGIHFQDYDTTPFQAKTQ
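NADH formation kinetics: reaction with 30 uM PGE2 and 1 mM NAD+ (final), 20 nM enzyme, Tris-HCl pH 8 with Tween 20, after 15 min compound preincubation at room temperature. Fluorescence change, last versus first of five reads.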
GoLoco inh red = inhibitors of human Gai1-RGS12 GoLoco interaction (red fluorophore); P63096; Gai1:RGS12 GoLoco peptide FP, rhodamine, 10 min; Potency, µM (titrated, usually from 61.6 µM), for inactives: at the top dose activity, negative = inhibition, usual class: inhibitors; 230,000 compounds, 0.44% hits; AID 880; active = well fitted inhibition curve with a large enough effect, not every such curve was filed as active; inactive = no such curve, though single readings can be large or run the other way; note: potency is the fitted concentration of half-maximal effect; % is set by controls: 0 for no effect and ±100 for the full control effect; nearly all actives have a fitted effect of over 30% in size
HttQ103 aggreg = reduces HttQ103-GFP aggregates in PC12 cells; 220,000 compounds, 1.1% hits; Potency, µM (series often up to 46.1 µM), without a hit: at the top dose activity change, negative = inhibition, hits mostly inhibitors; PC12 HttQ103-GFP aggregates, Acumen cytometry, 40 h; note: potency is the fitted concentration of half-maximal effect; % is set by controls: 0 for no effect and ±100 for the full control effect; nearly all actives have a fitted effect of over 60% in size
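Steps: seed 1500 PC12 HTTQ103-GFP cells/well; add tebufenozide, 100 nM final; add compound titration; add ATPLite reagent; quantify GFP aggregates by laser scanning cytometry.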
HTT ATP protect = Huntington cell model cytoprotection by ATP luminescence; PC12 HTT-Q103 induced, cytoprotection, ATP luminescence, 40 h; Potency, µM (top dose mostly 56.4 µM), without a hit: cytoprotection (ATP increase), actives largely listed as activators; 230,000 compounds, 0.14% hits; note: potency is the fitted concentration of half-maximal effect; % of control where 0% means no effect; nearly all actives have a fitted effect of over 45% in size
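Rat PC12, Q103 Htt exon1-GFP fusion, ecdysone promoter; tebufenozide inducer 100 nM final; compound titration; qHTS, 1500 cells/well; ATPlite luminescent read.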
ALDH1A1 inh = inhibitors of human aldehyde dehydrogenase 1A1; Potency, µM (series often up to 75.3 µM), for the others: top-dose activity, negative = inhibition, usual class: inhibitors; Purified ALDH1A1, NADH fluorescence, propionaldehyde substrate; P00352; 220,000 compounds, 7.3% hits; active = well fitted inhibition curve with a large enough effect, not every such curve was filed as active; inconclusive = small, poorly fitted or top-dose-only effect, or another doubt; inactive = no such curve, though single readings can be large or run the other way;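 note: potency is the fitted concentration of half-maximal effect; plate controls were no enzyme wells and a reference inhibitor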
Target sequence (P00352 whole entry, looked up): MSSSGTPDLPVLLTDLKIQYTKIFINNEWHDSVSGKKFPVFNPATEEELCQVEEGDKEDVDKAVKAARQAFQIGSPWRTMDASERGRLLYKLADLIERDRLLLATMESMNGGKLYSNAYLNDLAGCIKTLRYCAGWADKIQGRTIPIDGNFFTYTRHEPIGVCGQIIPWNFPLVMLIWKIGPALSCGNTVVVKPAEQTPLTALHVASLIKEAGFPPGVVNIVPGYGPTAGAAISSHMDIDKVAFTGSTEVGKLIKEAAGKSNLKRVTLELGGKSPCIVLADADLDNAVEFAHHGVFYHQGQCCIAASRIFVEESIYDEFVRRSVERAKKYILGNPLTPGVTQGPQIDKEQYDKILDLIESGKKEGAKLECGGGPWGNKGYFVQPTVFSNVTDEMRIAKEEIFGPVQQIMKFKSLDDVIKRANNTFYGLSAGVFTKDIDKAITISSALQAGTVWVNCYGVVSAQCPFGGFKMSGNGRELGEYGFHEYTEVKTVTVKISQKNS
* hit, by the source's call; u = inconclusive; x = no result shown; [ ] = remark or other dose. Unless noted, calls come from the whole dose curve; as a rule, active = well fitted curve in the direction sought with a large enough effect; inconclusive = small, poorly fitted or top-dose-only effect, or another doubt; inactive = no such curve, though single readings can be large; an effect the other way counts as inactive or inconclusive.

SMILES	PNC assembly inh	HPGD block	GoLoco inh red	HttQ103 aggreg	HTT ATP protect	ALDH1A1 inh
COc1cccc([C@@H]2Oc3ccc(OC)cc3/C(=N/O[C@@H](C)CN3CCCCc4nc(C)c(C)cc43)[C@@H]2O)c1	x	x	x	x	-5.6%[10 µM]	10.2%[13.5 µM]
COc1cc(/C=C/C(=O)OCC(=O)Nc2ccc(S(=O)(=O)N3CCCC3)cc2)ccc1O	18.0	u	9.9%	-8.8%	2.2%[10 µM]	u
NCCSCc1ccccc1Cl	x	-15.3%	0.0%[14.2 µM]	x	-5.8%[10 µM]	-11.3%[13.5 µM]
O=C(COc1ccc(Cl)cc1Cl)Nc1ccc2nc3n(c(=O)c2c1)CCCC3	-11.4	10µM*	5.7%	10.5%	-38.2%	u
CCOC(=O)CCCNC(=O)N1CCc2nc(-c3ccccc3)c3c(c2C1)CO[C@@H](C)C3	x	-1.4%	3.1%[14.2 µM]	x	-32.0%[10 µM]	3.7%[13.5 µM]
Cc1ccc(S(=O)(=O)Oc2ccc(/C=C(/NC(=O)c3ccccc3)C(=O)NC(C)C(=O)O)cc2)cc1 (stereo not drawn)	x	x	5.8%	-10.2%[9.22 µM]	-4.9%[10 µM]	3.98µM*
C/C(N)=C(\C#N)C(=O)NCc1ccccn1	-25.0	-11.8%	3.7%	-1.5%	-1.2%[0.074 µM]	7.3%
COc1ccc(-c2nn(CCC#N)cc2C=C(C#N)C#N)cc1	x	x	2.3%	-7.4%[9.22 µM]	-3.9%[10 µM]	x
Cc1sc(-n2c(C)ccc2C)c(C#N)c1C	16.8	17.8µM*	3.2%	u	u	22.4µM*
COc1ccc(S(=O)(=O)NCC2CCCN(C(=O)c3cccs3)C2)cc1 (stereo not drawn)	x	x	3.3%	u	24.4%[10 µM]	1.12µM*
COc1ccc(CNC(=O)c2cc(-c3ccncc3)nc3c(C)cc(C)cc23)cc1OC	x	x	14.9%	6.8%	13.9%[10 µM]	-7.6%
CC(=O)Oc1oc(-c2ccccc2)nc1C=Nc1ccccc1	-0.2	15.8µM*	-17.1%	19.8%	-12.7%	17.8µM*
COc1ccc(Cn2nnnc2C(c2cccs2)N2CCSCC2)cc1 (stereo not drawn)	u	-6.2%	6.3%	-19.1%	4.8%	-15.0%
O=C(O)CC1COc2ccccc2N1C(=O)c1ccccc1Cl (stereo not drawn)	x	x	-5.2%	-8.6%	-28.7%	7.4%
CCOC(=O)c1cn(Cc2cccc(Cl)c2)nn1	-113.8*	-5.6%	11.2%	-15.2%	x	1.0%
Oc1cccc2ccc(Nc3ccccn3)nc12	59.6	-14.7%	-12.8%	3.55µM*	-94.8%[10 µM]	-7.5%
CC(CCc1ccccc1)NC(=O)CN1CCOc2ccccc21 (stereo not drawn)	x	x	x	x	-4.1%	x
c1ccc2c(CC3NCCN3)cccc2c1	x	-4.9%	-4.6%[14.2 µM]	x	5.2%[10 µM]	-0.8%[13.5 µM]
O=C(NCC1CCCO1)NC1CCCCC1 (stereo not drawn)	u	28.2µM*	-10.0%	u	6.0%[10 µM]	11.0%
CCCC(=O)NCCc1c(I)[nH]c2ccc(OC)cc12	x	x	-15.2%	x	-34.8%	20µM*
Cc1cc(C(N)=O)c2cc(Br)ccc2n1	-89.5*	-8.0%	0.7%	-17.4%	3.2%[1.9 µM]	1.0%
CCN(CC)S(=O)(=O)c1ccc(OC)c(NC(=S)Nc2cccc(C)c2C)c1	9.5	1.1%	6.4%	10.3%	8.3%[10 µM]	25.1µM*
O=C1COc2ccc(C(=O)C[n+]3cccc(O)c3)cc2N1	x	x	12.9%	-23.8%[9.22 µM]	-6.7%[10 µM]	20µM*
CC1(c2ccccc2)NC(=O)N(CCOc2ccccc2)C1=O (stereo not drawn)	-10.4	1.3%	3.7%	6.3%	-9.9%	22.4µM*
COC(=O)N/N=C/c1c[nH]c2ccccc12	16.8	-17.4%	6.9%	3.2%	23.1%[10 µM]	-7.9%
SMILES	PNC assembly inh	HPGD block	GoLoco inh red	HttQ103 aggreg	HTT ATP protect	ALDH1A1 inh
CCOC(=O)c1cc(NC(=O)Nc2ccc(Br)cc2)c(C)nc1C	x	x	7.8%	-0.7%	-7.2%	4.9%
COC(=O)c1nnn(CC(=O)NC(=O)Nc2cccc(Cl)c2C)c1C(=O)OC	x	x	5.4%	0.8%	-20.9%	8.9%
CCOc1ccccc1CNC(=O)C1CCN(C(=O)c2sccc2-n2cccc2)CC1	-0.7	-11.6%	-7.8%	u	-41.2%	0.631µM*
CCCN1C(=O)C2(C(C(=O)c3ccc(C)o3)=C(O)C(=O)N2CCCN2CCOCC2)c2ccccc21 (stereo not drawn)	u	-4.4%	-12.9%	10.0%	-9.0%[0.074 µM]	10µM*
Cc1cc(SCC(=O)c2ccccc2)n2nc(C)nc2n1	-10.5	-18.3%	21.7%	-28.0%	34.4%[10 µM]	20µM*
COc1cc(/C=N/NS(=O)(=O)c2ccccc2)ccc1OS(=O)(=O)c1ccc(C)cc1	u	-18.9%	4.5%	2.2%	7.6%[10 µM]	7.94µM*
COc1ccc(N2C(=O)CC(N3CCN(S(=O)(=O)c4c(F)cccc4F)CC3)C2=O)cc1OC (stereo not drawn)	41.3	-17.5%	-6.4%	-15.2%	1.4%	14.1µM*
CCCNC(=O)OC[C@@H]1O[C@H](CCON=C(C)C)C=C[C@@H]1Oc1ccc(OC)cc1	x	x	x	x	-1.3%[10 µM]	15.8%[13.5 µM]
CCCc1c(C(=O)NNc2cc(C(F)(F)F)ccc2Cl)cnn1-c1ccccc1	x	x	8.8%	8.5%[9.22 µM]	-9.5%[10 µM]	x
COc1ccc(Nc2nc(C)c(-c3ccccc3)s2)cc1	-24.5	20µM*	8.2%	u	-8.1%[10 µM]	25.1µM*
COc1ccc(Nc2nc(-c3sc(NC(C)=O)nc3C)cs2)cc1	-11.6	u	0.9%	-3.1%[9.22 µM]	-33.9%	31.6µM*
COc1ccc(O)c(/C=N/NC(=O)CSc2nnc(C)n2-c2ccccc2)c1	-21.3	-14.4%	13.0%	7.94µM*	-42.6%	7.4%
Cc1ccc(S(=O)(=O)N2CCN(C(=O)CSc3nc4ccccc4c(=O)[nH]3)CC2)cc1	u	-15.0%	48.2%	11.7%	13.0%	3.16µM*
O=C(c1cccc(Cl)c1)N1CCC(c2nc3ccccc3[nH]2)CC1	x	x	0.6%	11.8%	-11.2%	-6.1%
Cc1cccc(C(=O)c2c(N)sc3c2CCC(C)C3)c1 (stereo not drawn)	-14.0	x	x	u	14.1%[10 µM]	7.94µM*
CCN(CC)C(=O)c1ccc2c(c1[N+](=O)[O-])C(=O)c1ccccc1C2=O	-81.8*	u	4.5%	15.1%	-13.8%[10 µM]	9.3%
C[C@@]1(C(=O)O)NCCc2cc(O)c(O)cc21	x	u	-5.3%	x	1.8%	u
COc1ccccc1CCn1c(=O)c(-c2cc(F)cc(F)c2)nc2cncnc21	x	u	56.0%	x	23.9%	u
Cc1nn(CCC(=O)NNC(=S)Nc2ccc(F)cc2)c(C)c1Br	u	-11.8%	0.6%	14.6%	21.9%[10 µM]	u
O=c1[nH]c2cc3c(cc2cc1C(c1nnnn1CC1CCCO1)N1CCCCCC1)OCCO3 (stereo not drawn)	3.1	-17.0%	5.8%	u	-2.5%	u

Bioassay records: PubChem, National Center for Advancing Translational Sciences (NCATS)
